Values joined by “and” are separate entries in the source; they are usually repeats but may differ in a detail not shown here. Identical values can stand only once. Records with an inconclusive call do not appear. Unmarked numbers belong to inactive results. Active and inactive are the calls of the source. Calls follow the shape of the dose curve; as a rule, active = well fitted curve in the direction sought with a large enough effect; inconclusive = small, poorly fitted or top-dose-only effect, or another doubt; inactive = no such curve, though single readings can be large; an effect the other way counts as inactive or inconclusive. Positions of bridges follow the written chain, without caps; N, C: chain ends. Non-standard residues stand in square brackets, D forms with d. Residues, ends and D or L forms follow the SMILES beside them. ξ: configuration not given here. *: point of attachment. Octanoyl(6-Me) = CCC(C)CCCCC(=O)*; ξThr(3R) = C[C@@H](O)C(N)C(=O)O; dDab = NCC[C@@H](N)C(=O)O; Dab = NCC[C@H](N)C(=O)O
Assays:
[1] = target: Cellular tumor antigen p53 (Homo sapiens) (UniProt P04637); test: Primary qHTS for small molecule compounds that upregulate eGFP-tagged delta133p53alpha (in N-terminal) cells. (AID 2060322); conditions: NCI-H358 eGFP-delta133p53alpha fluorescence, 24 h; activation: active compounds read high; also: nearly all actives have a fitted effect of over 75% in size;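 as to activation: cells pre-induced with doxycycline then dosed without doxycycline; series mostly up to about 56 µM; 0% = DMSO vehicle and 100% = reference activator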
Summary of the method: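 NCI-H358 cells pre-induced 24 h with 10 ng/ml doxycycline for eGFP-delta133p53alpha, plated dox-free and exposed 24 h at 37C to titrated compounds. Fixed, Hoechst-stained; gated GFP peak intensity by laser scanning cytometry, normalized to DMSO (0%) and 57.5 uM 5-azacytidine (100%).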

[2] = BET inhibitor-based combinations targeting novel dependencies in MECOM-rearranged (r) AML: SET-2 cell line (AID 2202231); conditions: SET-2 AML cells viability, CellTiter-Glo luminescence, 48 h; viability: active compounds read low, concentration not given here; also: nearly all actives have a fitted effect of over 35% in size;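 as to viability: plate controls were DMSO treated cells for no effect and wells without cells for full effect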
Summary of the method: (§1)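 Viability of cells (500 per well) is scored by luminescent CellTiter-Glo at 48 hr post-dosing. Eleven-point titrations are normalized to DMSO and empty controls and reduced to AUC values.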

[3] = BET inhibitor-based combinations targeting novel dependencies in MECOM-rearranged (r) AML: OCI-AML3 cell line (AID 2202232); conditions: Potency: OCI-AML3 viability; also: nearly all actives have a fitted effect of over 35% in size
Summary of the method: as §1

[4] = BET inhibitor-based combinations targeting novel dependencies in MECOM-rearranged (r) AML: MV-4-11 cell line (AID 2202233); also: nearly all actives have a fitted effect of over 45% in size
Summary of the method: (§2)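 Using pin-tool transfer, drugs were added in 11 doses to cells (500/well), incubated 48 hr, and assessed with CellTiter-Glo. Z-AUC is a mean-centring transformation applied separately to each screened line.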

[5] = BET inhibitor-based combinations targeting novel dependencies in MECOM-rearranged (r) AML: HNT-34 cell line (AID 2202234); also: nearly all actives have a fitted effect of over 35% in size
Summary of the method: as §2

[6] = BET inhibitor-based combinations targeting novel dependencies in MECOM-rearranged (r) AML: AML-194 cell line (AID 2202237; also: nearly all actives have a fitted effect of over 40% in size)
Summary of the method: as §1

[7] = BET inhibitor-based combinations targeting novel dependencies in MECOM-rearranged (r) AML: AML-191 cell line (AID 2202236; also: nearly all actives have a fitted effect of over 35% in size)
Summary of the method: as §1

[8] = BET inhibitor-based combinations targeting novel dependencies in MECOM-rearranged (r) AML: UCSD-AML1 cell line (AID 2202235); also: nearly all actives have a fitted effect of over 40% in size
Summary of the method: as §2
Potency is read from the fitted curve at half-maximal effect.

Sequence of Cellular tumor antigen p53 (Homo sapiens) (P04637 whole entry, looked up): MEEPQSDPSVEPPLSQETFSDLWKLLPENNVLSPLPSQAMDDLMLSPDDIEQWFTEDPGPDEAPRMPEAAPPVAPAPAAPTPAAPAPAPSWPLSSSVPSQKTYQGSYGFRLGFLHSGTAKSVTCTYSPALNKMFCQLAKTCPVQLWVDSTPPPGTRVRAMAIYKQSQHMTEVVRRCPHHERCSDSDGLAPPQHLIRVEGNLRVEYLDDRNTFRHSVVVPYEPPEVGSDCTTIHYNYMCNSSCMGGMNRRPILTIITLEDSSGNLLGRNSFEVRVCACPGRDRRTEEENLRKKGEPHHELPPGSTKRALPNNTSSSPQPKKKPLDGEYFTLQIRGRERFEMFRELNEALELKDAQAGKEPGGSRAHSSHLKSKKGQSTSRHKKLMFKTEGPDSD

Compound | activation [1] | Potency [2] | Potency [3] | Potency [4] | Potency [5] | Potency [6] | Potency [7] | viability [2] | Potency [8] | Potency [1]
CC(C)(Cc1ccc2ccccc2c1)NC[C@@H](O)COc1cccc(Cl)c1C#N | 19.8% | 18.6 µM (active) | 16.6 µM (active) | 16.6 µM (active) | 16.6 µM (active) | 10.5 µM (active) | – | – | – | –
CN1CCN(c2cc(C(=O)Nc3ccc4c(c3)-c3c(c(C(N)=O)nn3-c3ccc(F)cc3)CC4)c(Cl)cn2)CC1 | 10.2% | 8.33 µM (active) | 16.6 µM (active) | 7.42 µM (active) | 7.42 µM (active) | 8.33 µM (active) | 8.33 µM (active) | – | – | –
O=C1CCCC(=O)C1C(=O)c1ccc(C(F)(F)F)cc1[N+](=O)[O-] | 24.5% | – | inactive | inactive | inactive | inactive | inactive | 111% | – | –
CC(=O)OC[C@@H]1O[C@@H](n2ccc(=O)[nH]c2=O)[C@H](OC(C)=O)[C@H]1OC(C)=O | 5.73% | – | inactive | inactive | inactive | inactive | inactive | 108% | – | –
C[C@@H](NCc1cc2ccccc2[nH]1)c1cccc2ccccc12 | -11% | 16.6 µM (active) | 14.8 µM (active) | 18.6 µM (active) | 10.5 µM (active) | 8.33 µM (active) | 13.2 µM (active) | – | – | –
CC(=O)OCC(=O)[C@@]12N=C(C)O[C@@H]1C[C@H]1[C@@H]3CCC4=CC(=O)C=C[C@]4(C)[C@H]3[C@@H](O)C[C@@]12C | -1.69% | – | inactive | inactive | – | – | – | 113% | inactive | –
COC[C@H](NC(=O)c1cnc(C)s1)C(=O)N[C@@H](COC)C(=O)N[C@@H](Cc1ccccc1)C(=O)[C@@]1(C)CO1 | – | 0.166 µM (active) | 0.0934 µM (active) | 0.0833 µM (active) | 0.0934 µM (active) | 0.332 µM (active) | 0.186 µM (active) | – | – | 17.2 µM (active)
C[C@@H]1C[C@H]2[C@@H]3CCC4=CC(=O)C=C[C@]4(C)[C@@]3(F)[C@@H](O)C[C@]2(C)[C@@]1(O)C(=O)CO | -11.9% | – | inactive | inactive | – | – | – | 112% | inactive | –
O=C(NCCS(=O)(=O)c1ccc(C(F)(F)F)cn1)c1ccc(Cl)cc1 | 6.23% | – | inactive | inactive | inactive | inactive | inactive | 108% | – | –
COc1cc(OC)c(C(=O)CCCN2CCCC2)c(OC)c1 | -15.1% and 2.07% | – | inactive | inactive | – | inactive | inactive | 98% | inactive | –
CN(C)CC/C=C1/c2ccccc2COc2ccc(CC(=O)O)cc21 | -13% | – | inactive | inactive | inactive | inactive | inactive | 121% | – | –
O=C(/C=C/C#Cc1cccc(NS(=O)(=O)c2ccccc2)c1)NO | -10.1% | 0.407 µM (active) | 0.574 µM (active) | 0.182 µM (active) | 0.723 µM (active) | 0.91 µM (active) | 0.723 µM (active) | – | – | –
Cc1ccc(C(=O)c2cc(O)c(O)c([N+](=O)[O-])c2)cc1 | 1.67% and 0.973% | – | inactive | inactive | inactive | inactive | – | 104% | – | –
OCc1ccc(-c2nn(Cc3ccccc3)c3ccccc23)o1 | -12.3% and 3.48% | 16.6 µM (active) | 23.5 µM (active) | 5.9 µM (active) | – | – | – | – | 20.9 µM (active) | –
Cc1ccc(C(=O)Nc2cccc(C(F)(F)F)c2)cc1Nc1nc(-c2cccnc2)nc2c1cnn2C | 9.99% | 20.9 µM (active) | 8.33 µM (active) | 16.6 µM (active) | 9.34 µM (active) | 10.5 µM (active) | 8.33 µM (active) | – | – | –
Cc1cccc(-c2[nH]c(C(C)(C)C)nc2-c2ccc3c(c2)OCO3)n1 | -10.9% | 16.6 µM (active) | 3.72 µM (active) | 2.95 µM (active) | 6.61 µM (active) | 6.61 µM (active) | 6.61 µM (active) | – | – | –
O=C(Nc1c(Cl)cncc1Cl)c1ccc(OC(F)F)c(OCC2CC2)c1 | -4.21% | – | inactive | inactive | inactive | inactive | inactive | 98.8% | – | –
CCC(C)CCCCC(=O)N[C@@H](CCN)C(=O)NC(C(=O)N[C@H](CCN)C(=O)N[C@@H]1CCNC(=O)C([C@@H](C)O)NC(=O)[C@@H](CCN)NC(=O)[C@@H](CCN)NC(=O)[C@@H](CC(C)C)NC(=O)[C@H](Cc2ccccc2)NC(=O)[C@H](CCN)NC1=O)[C@@H](C)O (stereo partly drawn) ({Octanoyl(6-Me)}-[Dab][ξThr(3R)][dDab][dDab][Dab]F[dL][dDab][dDab][ξThr(3R)]; lactam 4-C) | 11.9% | – | inactive | inactive | inactive | inactive | inactive | 126% | – | –
C[C@@H](Oc1cc(-n2cnc3ccc(CN4CCN(C)CC4)cc32)sc1C(N)=O)c1ccccc1C(F)(F)F | 2.47% | 0.105 µM (active) | 0.0468 µM (active) | 0.105 µM (active) | – | – | 0.0934 µM (active) | – | 0.118 µM (active) | –

Compound | activation [1] | Potency [2] | Potency [3] | Potency [4] | Potency [5] | Potency [6] | Potency [7] | viability [2] | Potency [8] | Potency [1]
COc1ccc2c3n(c(=NC(=O)c4cccnc4)nc2c1OC)CCN3 | -16.5% | – | 0.235 µM (active) | 0.148 µM (active) | 0.332 µM (active) | 1.18 µM (active) | 0.468 µM (active) | 112% | – | –
COC(=O)Nc1nc2ccc(Sc3ccccc3)cc2[nH]1 | -17.6% and 21.8% | 1.18 µM (active) | 0.742 µM (active) | 0.934 µM (active) | – | – | – | – | 0.468 µM (active) | –
Cc1ccc(O)c(C(CCN(C(C)C)C(C)C)c2ccccc2)c1 (centres undefined) | 47.6% | – | inactive | inactive | inactive | inactive | – | 117% | – | –
O=C(O)CSCC(=O)NC1CCSC1=O (centres undefined) | -13.1% and -8.37% | – | inactive | inactive | inactive | inactive | inactive | 95.2% | – | –
CCCCCCCCc1ccc(CCC(N)(CO)CO)cc1 | 2.16% | 26.3 µM (active) | 13.2 µM (active) | 14.8 µM (active) | 18.6 µM (active) | 14.8 µM (active) | 16.6 µM (active) | – | – | –
O=C1NC(O)CCN1[C@@H]1O[C@H](CO)[C@H](O)[C@H]1O (some centres undefined) | -10.6% | – | inactive | inactive | inactive | inactive | inactive | 115% | – | –
CN[C@@H]1CN(c2ccc3c(=O)c(C(=O)O)cn(-c4nccs4)c3n2)C[C@@H]1OC | 8.83% | 3.23 µM (active) | 1.15 µM (active) | 0.323 µM (active) | 1.15 µM (active) | 1.29 µM (active) | – | – | – | –
CCc1cc(-c2n[nH]c(C)c2-c2ccc3c(c2)OCCO3)c(O)cc1O | 2.7% | 14.8 µM (active) | 18.6 µM (active) | 4.68 µM (active) | 14.8 µM (active) | 16.6 µM (active) | – | – | – | –
COc1cc(C(=O)NC2CCN(C)CC2)ccc1Nc1ncc2c(n1)N(C1CCCC1)CCC(=O)N2C(C)C | 7.36% | 23.5 µM (active) | 14.8 µM (active) | 6.61 µM (active) | 16.6 µM (active) | 23.5 µM (active) | 18.6 µM (active) | – | – | –
CC(C)(F)C[C@H](N[C@@H](c1ccc(-c2ccc(S(C)(=O)=O)cc2)cc1)C(F)(F)F)C(=O)NC1(C#N)CC1 | -2.96% | – | inactive | 4.68 µM (active) | – | – | inactive | 104% | inactive | –
Cc1cc(OCCCS(C)(=O)=O)cc(C)c1-c1cccc(COc2ccc3c(c2)OC[C@H]3CC(=O)O)c1 | 5.3% | – | inactive | inactive | inactive | inactive | inactive | 98.7% | – | –
COc1cc2c(cc1OC)CC(=O)N(CCCN(C)C[C@H]1Cc3cc(OC)c(OC)cc31)CC2 | -11.1% | – | inactive | inactive | – | inactive | inactive | 111% | inactive | –
CC(=O)SC[C@@H](C)C(=O)N1CCC[C@H]1C(=O)N[C@@H](Cc1ccccc1)C(=O)O | -26.8% | – | inactive | inactive | inactive | inactive | inactive | 115% | – | –
C1CCC(C(CC2CCCCN2)C2CCCCC2)CC1 (centres undefined) | 21.8% | 11.8 µM (active) | 6.61 µM (active) | 8.33 µM (active) | 7.42 µM (active) | 7.42 µM (active) | 9.34 µM (active) | – | – | –
OC(c1cc(C(F)(F)F)nc2c(C(F)(F)F)cccc12)C1CCCCN1 (centres undefined) | -0.154% | 26.3 µM (active) | 18.6 µM (active) | 20.9 µM (active) | 23.5 µM (active) | 20.9 µM (active) | 23.5 µM (active) | – | – | –
C[C@](Cc1c[nH]c2ccccc12)(NC(=O)OC1C2CC3CC(C2)CC1C3)C(=O)NC[C@H](NC(=O)CCC(=O)O)c1ccccc1 (some centres undefined) | 8.58% | – | inactive | inactive | inactive | inactive | – | 110% | – | –
NC(=O)Nc1cc(-c2ccc(CN3CCOCC3)cc2)sc1C(N)=O | 3% | 10.5 µM (active) | 0.934 µM (active) | 0.332 µM (active) | 1.18 µM (active) | 0.742 µM (active) | 2.63 µM (active) | – | – | –
C#C[C@]1(O)CC[C@H]2[C@@H]3CCC4=CC(=O)CC[C@@H]4[C@H]3CC[C@@]21CC | -5.86% | – | inactive | 13.2 µM (active) | inactive | inactive | – | 103% | – | –
C[C@H]1C[C@@H]2[C@H]([C@@H](O)C[C@@]3(C)[C@H]2CC[C@]3(O)C(=O)CO)[C@@]2(C)C=CC(=O)C=C12 | 5.86% | – | inactive | inactive | – | 0.209 µM (active) | 0.263 µM (active) | 114% | inactive | –
